# Assay results as given in PubChem BioAssay AID1476 (National Center for Advancing Translational Sciences (NCATS), 2009).
# Out of some 200,000 compounds screened, about 4,500 (2.2%) were called active. About 12% were inconclusive and are not listed. Calls come from the whole dose curve; as a rule, active = well fitted inhibition curve with a large enough effect; inconclusive = small, poorly fitted or top-dose-only effect, or effect the other way; inactive = flat fitted curve, though single readings scatter. What follows is part of a selection rich in actives, with near analogues and random picks from the rest. More than one record can exist for a structure, and the calls need not agree.
# Target: Cruzipain (Trypanosoma cruzi) (UniProt P25779)
# Assay: qHTS Assay for Promiscuous and Specific Inhibitors of Cruzain (without detergent); note: nearly all actives have a fitted effect of over 40% in size;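 for max response, negative = inhibition: plate controls were enzyme without inhibitor for no effect and buffer without enzyme for full effect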
# Conditions: purified cruzain, Z-FR-AMC fluorescence, no detergent
# Method in brief: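 Purified cruzain at 1.5 nM, pre-incubated 15 min with compound at room temperature in 100 mM sodium acetate pH 5.5, 5 mM DTT, 0.00005% Triton X-100. Reaction started with 2 uM Z-FR-AMC; AMC fluorescence increase over 60 s gives rate.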
# Potency is the fitted concentration of half-maximal effect.
# Cruzipain (Trypanosoma cruzi), sequence (P25779 123-467 limits assumed): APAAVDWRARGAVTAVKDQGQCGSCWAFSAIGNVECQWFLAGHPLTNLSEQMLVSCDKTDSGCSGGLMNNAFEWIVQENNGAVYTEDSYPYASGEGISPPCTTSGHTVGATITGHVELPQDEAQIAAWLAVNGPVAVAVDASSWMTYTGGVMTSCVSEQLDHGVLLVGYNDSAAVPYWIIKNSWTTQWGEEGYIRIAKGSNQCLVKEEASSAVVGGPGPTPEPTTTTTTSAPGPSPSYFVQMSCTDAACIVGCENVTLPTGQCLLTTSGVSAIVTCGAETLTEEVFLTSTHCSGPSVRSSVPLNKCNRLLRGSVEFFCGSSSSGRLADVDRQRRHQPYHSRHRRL
SMILES,"max response, negative = inhibition",Potency
CCCCCCC(=O)Nc1nc(C)c(-c2csc(Nc3cc(Cl)ccc3OC)n2)s1,,3.16 µM (active)
O=C1N/C(=C/c2cccn2-c2ccccc2)C(=O)N1c1cccc(Cl)c1,,10 µM (active)
COc1ccc(CCNC(=O)Cn2c(=O)n(-c3ccccc3)c(=O)c3c(C)c(C)sc32)cc1OC,-8.34% (inactive),
CC(C)c1cc(C(N)=O)c(NC(=O)c2cccc(COc3ccc(Br)cc3)c2)s1,,5.01 µM (active)
CCOC(=O)C1=C(C)Nc2sc(C(=O)c3ccc(Br)cc3)c(N)c2C1c1ccc(C(=O)OC)cc1 (stereo not given),,10 µM (active)
COc1ccc([N+](=O)[O-])cc1NC(=O)CCc1ccccc1,-3.31% (inactive),
Cc1cccc(N(C)C(=O)CS(=O)(=O)c2cccc3nsnc23)c1,-1.79% (inactive),
Cc1ccc(-n2c(/C=C/c3cccc(C(F)(F)F)c3)nc3ccccc3c2=O)cc1,-0.135% (inactive),
CCn1c(C)nc2cc(C(=O)NNS(=O)(=O)c3ccc(C)cc3C)ccc21,9.43% (inactive),
COc1ccccc1N1CCN(C(=O)Cn2nnc(-c3cccs3)n2)CC1,-5.5% (inactive),
Cc1ccc(Nc2nc(-c3sc(NC(=O)c4ccccc4)nc3C)cs2)cc1,,31.6 µM (active)
O=C(COc1ccccc1F)OCc1cc(=O)n2nc(C3CCCCC3)sc2n1,-11.4% (inactive),
CCCCC(=O)N/N=C(\C)CC(=O)Nc1cc(Cl)ccc1OC,7.24% (inactive),
COc1ccc(N(C)C(=O)CCS(=O)(=O)c2cccc3nsnc23)cc1,-4.91% (inactive),
O=C(c1ccccc1)N1CCN(c2ccc([N+](=O)[O-])c(NCc3ccco3)c2)CC1,-12.2% (inactive),
COc1cccc(NC(=O)N2CCN(C(=O)c3nsc4ccccc34)CC2)c1,16.2% (inactive),
O=C(CSc1nc2ccccc2o1)N1CCN(c2ccccc2)CC1,-4.7% (inactive),
COc1ccc(C2Sc3ccccc3NC3=C2C(=O)c2ccccc23)c(OC)c1OC (stereo not given),-2.6% (inactive),
COc1cccc(C(=O)c2cc3ccc(O)cc3oc2=O)c1,-3.19% (inactive),
Cc1ccccc1N1CCN(CCCOc2ccc3c(C)cc(=O)oc3c2)CC1,-15.8% (inactive),
O=c1c(O)c(Br)ccc2c(Br)c(O)c(O)c(O)c12,-27.1% (inactive),
Cc1ccccc1NC(=O)Cn1c(=O)n(CCc2ccccc2)c(=O)c2ccccc21,-10.6% (inactive),
CCS(=O)(=O)N1CCc2cc(C(=O)NCc3ccc(OC)cc3)ccc21,-7.6% (inactive),

SMILES,"max response, negative = inhibition",Potency
COc1ccc(-c2cc(NCc3ccc(F)cc3)n3cnnc3n2)cc1,6.65% (inactive),
Cc1ccc(/C=N/NC(=O)CSc2nc3ccccc3o2)cc1,-9.67% (inactive),
O=C1N(Cc2ccc3c(c2)OCO3)c2ccccc2C1(O)c1c[nH]c2ccccc12 (stereo not given),,15.8 µM (active)
Cc1ccc(OCC(=O)OCc2cc(=O)n3nc(C4CC4)sc3n2)cc1C,-7.58% (inactive),
Cc1cccc(CNC(=O)c2cnc3sc(N4CCCCC4)nn3c2=O)c1,13.2% (inactive),
COc1ccc2[nH]c(C)c(CCN(Cc3cccs3)C(=S)Nc3ccccc3OC)c2c1,,15.8 µM (active)
Cc1cn(C)c(CC(=O)NCc2ccccc2)c1C(=O)O,-3.27% (inactive),
CCc1cccc(C)c1NS(=O)(=O)c1c(C)nc2sccn2c1=O,1.11% (inactive),
Cc1ccc(Nc2c(-c3ccc(C)cc3)nc3cnccn23)cc1,5.6% (inactive),
Fc1ccc(-c2nn(-c3ccccc3Cl)c3c2cnc2ccccc23)cc1,4.61% (inactive),
CC1(c2cccc([N+](=O)[O-])c2)CC(C)(C)N(C(=O)c2ccccc2)c2ccccc21 (stereo not given),-29.1% (inactive),
CCOC(=O)CSc1nnc(NC(=O)c2cccc(S(=O)(=O)N3CCCCC3)c2)s1,,20 µM (active)
O=C(/C=C/c1ccco1)Nc1ccc(Oc2ccccc2)cc1,-5.89% (inactive),
COc1ccc(CCNc2nc(-c3ccc(Cl)cc3)cc(C(F)(F)F)n2)cc1OC,-3.01% (inactive),
OC(COc1ccc2c(c1)CCC2)CN1CCN(c2cccc(Cl)c2)CC1 (stereo not given),1.52% (inactive),
Cc1ccc(-c2nc(SCc3ccc(Br)cc3)n3[nH]c(=O)cc3n2)cc1,-0.81% (inactive),
CCCN(CCC)CCNC(=O)Cn1cnc2sc(C)c(S(=O)(=O)N3CCC(C)CC3)c2c1=O,-2.05% (inactive),
COC(=O)c1sccc1NC(=O)COc1ccc(Cl)cc1,-7.31% (inactive),
O=C(Nc1ccc2c(c1)OCO2)c1ccc(N2C(=O)c3ccccc3C2=O)cc1,,6.31 µM (active)
NS(=O)(=O)c1ccc(CCNC(=O)CCCCCn2c(=O)[nH]c3ccccc3c2=O)cc1,-15.6% (inactive),
CCc1ccccc1NC(=O)c1ccc2nc(CCc3ccccc3)oc2c1,1.42% (inactive),
COc1cc(NS(=O)(=O)c2ccc3c(c2)OCC(C(=O)N2CCCC2)O3)cc(OC)c1 (stereo not given),1.72% (inactive),
CCOC(=O)c1c(SCC(=O)Nc2cccc(C)c2C)nc(=O)[nH]c1C,4.55% (inactive),

SMILES,"max response, negative = inhibition",Potency
CC(=O)Nc1ccc(NC(=O)CCCc2nc(-c3ccc(C(C)(C)C)cc3)no2)cc1,-10.5% (inactive),
COc1ccc(OCC(=O)OCC(=O)Nc2ccc(S(=O)(=O)N3CCCCC3)cc2)cc1,6.2% (inactive),
Cc1cc(C)c(C2C3=C(Nc4c2c(C)nn4-c2ccccn2)c2ccccc2C3=O)c(C)c1 (stereo not given),,12.6 µM (active)
CCN(CCCNC(=O)c1cc2cc3cc(OC)ccc3nc2s1)c1ccccc1,0.913% (inactive),
NC(=O)CSc1nc2c(oc3ccccc32)c(=O)n1Cc1ccccc1,1.12% (inactive),
Cc1ccc(C(=O)NCCSc2c(C)[nH]c3ccccc23)cc1C,13.2% (inactive),
COc1ccc(NC(=O)c2ccc(OC)cc2)cc1,-1.58% (inactive),
CC(C)c1ccc(NC(=O)Cn2nnc(C(=O)NCCc3ccccc3)c2N)cc1,,3.16 µM (active)
COc1ccc(Br)cc1C(=O)NC(=S)Nc1cc(-c2nc3ccccc3[nH]2)ccc1C,,10 µM (active)
O=C1/C(=C/c2ccc3c(c2)OCO3)CCC/C1=C\c1ccc2c(c1)OCO2,-11.7% (inactive),
Cc1ccc(CN2COc3cc(C)c4c(oc(=O)c5ccccc54)c3C2)cc1,-21.8% (inactive),
COc1ccc(NC(=O)CNC(=O)Cn2ccc3ccccc3c2=O)c(OC)c1,10.4% (inactive),
Nc1ncc(S(=O)(=O)Nc2ccc(OC(F)(F)F)cc2)cn1,-3.7% (inactive),
Cc1noc(C)c1S(=O)(=O)N(CC(=O)Nc1ccc2c(c1)OCCO2)c1ccc(C(C)C)cc1,0.199% (inactive),
COc1ccc(-c2nn3c(=O)cc(CN4CCN(C(=O)c5ccc(OC)c(OC)c5)CC4)nc3s2)cc1,-11% (inactive),
O=c1cc(-c2ccccc2)n2c(SCc3ccccc3)nnc2[nH]1,-3.24% (inactive),
COc1cc2c(=O)c(S(=O)(=O)c3ccc(C(C)C)cc3)cn(Cc3ccccc3C)c2cc1OC,19.9% (inactive),
O=C(NC(=S)Nc1ccc(NC(=O)c2cccs2)cc1)c1ccc([N+](=O)[O-])cc1,,12.6 µM (active)
CCOc1cccc2sc(N3CCN(C(=O)C4CC4)CC3)nc12,4.68% (inactive),
O=C(Nc1nnc(S(=O)(=O)N2CCCCCC2)s1)c1cccc(Br)c1,6.01% (inactive),
Cc1ccc2nc(S(=O)(=O)O)[nH]c2c1,-1.87% (inactive),
C=CCn1c(C)cc(C(=O)CN2C(=O)c3ccccc3C2=O)c1C,4.29% (inactive),
CC(C)c1ccc2c(c1)c(SC(C)(C)C)c(CC(C)(C)C(=O)O)n2Cc1ccc(Cl)cc1,1.55% (inactive),7.94 µM (active)

SMILES,"max response, negative = inhibition",Potency
CC(C)Nc1nnc(SCC(=O)c2c[nH]c3ccccc23)s1,-13.7% (inactive),
Cc1ccc(NC(=O)CSc2nc3c(c(=O)[nH]2)CN(Cc2ccc4c(c2)OCO4)CC3)cc1C,-8.7% (inactive),
Cc1cccc(C(=O)NCC(=O)OCC(=O)N2CC3(C)CC2CC(C)(C)C3)c1 (stereo not given),,12.6 µM (active)
COc1cccc(NC(=O)c2csnn2)c1,-5.7% (inactive),
COc1ccc(NC(=O)CSc2nc3ncccc3[nH]2)c(OC)c1,-7.09% (inactive),
CC(C)(C)c1ccc(C(=O)NCC(=O)OCN2C(=O)c3ccccc3C2=O)cc1,8.73% (inactive),
COc1ccc(-c2nc(C)c(CCNC(=O)c3ccc(C(F)(F)F)cc3)s2)cc1OC,17.5% (inactive),
CCC(=O)N1CCc2cc(Br)cc(S(=O)(=O)NCc3ccc(Cl)cc3)c21,5.32% (inactive),
Cc1ccc(C(=O)CC2(O)C(=O)N(CCc3ccccc3)c3ccc(Br)cc32)cc1 (stereo not given),7.97% (inactive),
CCn1c(=N)c(S(=O)(=O)c2ccc(F)cc2)cc2c(=O)n3ccccc3nc21,,20 µM (active)
CCOC(=O)c1c(NC(=S)NC(=O)c2ccco2)sc2c1CCCC2,,12.6 µM (active)
COc1ccc(CCNC(=O)CCCCn2c(=O)c3ccccc3n(Cc3ccccc3)c2=O)cc1OC,-0.815% (inactive),
O=C(COC(=O)CCc1c[nH]c(=O)[nH]1)Nc1ccccc1Cl,-19.9% (inactive),
CC(C)NC(=O)CSc1nnc(COc2ccccc2Cl)o1,-5.33% (inactive),
COc1ccc(C2=NN(C(=O)c3cccnc3)C(c3ccccc3)C2)cc1 (stereo not given),7.92% (inactive),
CC(=O)Nc1cccc(NC(=O)c2c(-c3ccccc3)noc2C)c1,2.43% (inactive),
Cc1ccc(NC(=S)NC(=O)/C=C/c2ccc(Cl)cc2)cc1,,10 µM (active)
COc1ccc(NC(=O)CCCc2nnc3n(CCC(C)C)c(=O)c4sccc4n23)c(OC)c1,-6.21% (inactive),
Cc1cccc(NC(=O)c2sc(-c3ccccc3)nc2-c2ccc([N+](=O)[O-])cc2)c1,,20 µM (active)
Cc1ccc(OCC(=O)OCc2cc(=O)n3nc(C4CC4)sc3n2)cc1,-8.05% (inactive),
